ANO1 block = inhibitors of mouse TMEM16A calcium-activated chloride channel; AID 588511; normalized B-score (activity score, 25-100; higher = stronger inhibition) at 10 µM; HEK293 TMEM16A/YFP iodide influx fluorescence, ionomycin; 310,000 tested, 1.2% active; Q8BHY3;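 active = ratio plate-corrected score three or more library SD toward inhibition, starting fluorescence score within five deviations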;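 also: score derived from kinetic fluorescence span divided by baseline fluorescence per well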
ANO1 activ = activators or potentiators of mouse TMEM16A chloride channel | HEK293 TMEM16A/YFP-H148Q/I152L, iodide quench fluorescence; active compounds read low | 340,000 tested, 0.3% active | Q8BHY3 | B-score at 10 µM;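 active = fluorescence-ratio B-score plate-corrected deviation score at least 3 library SD below zero, with starting fluorescence score within 5 deviations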;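 also: channel opened by trigger with iodide after compound preincubation; score built on the fluorescence ratio of max minus min over baseline; more negative score means more quench and so TMEM16A activation or potentiation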
NTR1 ag = NTR1 (human) agonism; 330,000 tested, 0.17% active; activation, % at 20 µM; P30989; NTR1-U2OS beta-arrestin-GFP spot imaging, agonist mode;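 active = activation at or above 40% of the spot to cytoplasm intensity ratio, with at least 20 cells analyzed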;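 also: 0% = DMSO without peptide and 100% = 100 nM NTR1 peptide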
Target sequence (P30989 whole entry, looked up): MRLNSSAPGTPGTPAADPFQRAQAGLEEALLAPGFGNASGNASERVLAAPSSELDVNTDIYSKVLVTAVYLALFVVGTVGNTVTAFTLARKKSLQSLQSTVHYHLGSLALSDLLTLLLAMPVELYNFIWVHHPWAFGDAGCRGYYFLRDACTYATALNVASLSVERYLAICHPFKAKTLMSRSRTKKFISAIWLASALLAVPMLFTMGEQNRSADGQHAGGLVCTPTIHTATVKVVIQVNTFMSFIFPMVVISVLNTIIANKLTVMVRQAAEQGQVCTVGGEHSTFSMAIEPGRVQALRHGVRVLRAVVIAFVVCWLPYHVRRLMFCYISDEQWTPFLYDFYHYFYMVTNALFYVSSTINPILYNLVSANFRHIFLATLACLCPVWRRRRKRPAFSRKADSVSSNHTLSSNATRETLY
MEKK3 PB1 HTS = MEKK3-MEK5 PB1 interaction, increase or decrease | bead-based flow cytometry, Alexa488-MEK5 binding to MEKK3; actives lie on both sides; 0 = blocked by unlabeled MEK5, 100 = vehicle | Q99759 | binding response (% of control), % at 10 µM | AID 1529 | 290,000 tested, 1.4% active;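 active = binding response more than 3 SD above or below the average of its plate-row segment, actives on both sides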;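 also: Alexa488 bead fluorescence after subtracting the streptavidin-only scavenger bead signal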
MEKK2 mut-MEK5 = signal of MEK5 binding to mutant human MEKK2 PB1 domain | bead flow cytometry, Alexa488-MEK5 binding to MEKK2 mutant | percent response, % at 10 µM | 290,000 tested, 0.35% active; in the data active = percent response above about 24%, passing the limit was not always enough
MEKK2wt PB1 HTS = raises or lowers MEK5 binding to wildtype human MEKK2 PB1 domain; bead flow cytometry, Alexa488-MEK5 binding to MEKK2 WT; actives lie on both sides; binding response (% of control), % at 10 µM; 290,000 tested, 1.1% active; AID 1531; in the data active = binding response below about 67% or above about 130%
TMEM16A reconf = TMEM16A (mouse) chloride channel inhibition, re-confirmation; shares compounds with ANO1 block; HEK293 TMEM16A/YFP-H148Q, iodide quench fluorescence; ionomycin added to raise cell calcium; inhibition, % at 10 µM; 2,300 tested, 39% active; AID 652189;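 active = mean duplicate percent inhibition, scaled so buffer wells are 0 and the reference blocker 100, over three buffer SD above buffer mean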
HEK293 Ca mobil = alters calcium mobilization in TMEM16A HEK293 cells, counter-screen. shares compounds with ANO1 block. TMEM16A/YFP HEK293, Fluo4 calcium mobilization. calcium response (% of ionomycin), % at 10 µM. 2,300 tested, 2% active;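 active = duplicate-averaged calcium signal over 20% of the ionomycin maximum, relative to buffer baseline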;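 also: each well's signal is peak minus trough fluorescence divided by its pre-addition baseline; 0% = buffer wells and 100% = ionomycin wells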
Parental YFP cnt = counter-screen for TMEM16A inhibitors: effect in parental YFP-HEK293 cells; AID 652233; 2,300 tested, under 10 active; iodide YFP quench, ionomycin; YFP ratio F(max-min)/F0 at 10 µM; shares compounds with ANO1 block;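 active = yellow fluorescent protein signal ratio exceeding the buffer control mean by over 5 SD of those controls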;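 also: ratio is mean of duplicate wells from kinetic YFP trace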
ClC-1 rat inh = selectivity of TMEM16A inhibitors: inhibition of rat ClC-1 chloride channel. shares compounds with ANO1 block. AID 652236. ratio percent, % at 10 µM. CHO ClC-1-YFP, iodide influx fluorescence quench; iodide control reads 0, buffer control 100. 2,300 tested, under 10 active;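 active = duplicate-mean ratio percent above the mean of iodide-only control wells, which defines zero, plus 5 of their SD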;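 also: higher percent means stronger block of ClC-1 iodide influx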
Starred values were filed as active, the others as inactive; i = inactive; . = no result shown. The list is not random: actives were taken first. Their share in the collection is about 3.4%.

SMILES | ANO1 block | ANO1 activ | NTR1 ag | MEKK3 PB1 HTS | MEKK2 mut-MEK5 | MEKK2wt PB1 HTS | TMEM16A reconf | HEK293 Ca mobil | Parental YFP cnt | ClC-1 rat inh
COc1ccc(CN2CC(C(=O)NCCN3CCOCC3)CC2=O)cc1 (stereo unspecified) | 100* | i | -0.2 | 96.0 | 5.0 | 103.0 | i | i | -0.877 | -4.0
CNc1nc(SC)nc2ccsc12 | i | i | 2.5 | 98.0 | -1.0 | 104.0 | . | . | . | .
COc1ccccc1C(=O)NCCC(=O)N1CCN(C(C)=O)CC1 | i | i | -1.7 | . | . | . | . | . | . | .
COc1cc(/C=C2\SC(=S)N(Nc3ccccc3)C2=O)ccc1O | i | i | -3.1 | 94.0 | -3.0 | 58.0 | . | . | . | .
OCCC1CN(Cc2ccc3cccc(F)c3n2)CCN1Cc1ccccc1 (stereo unspecified) | i | i | 0.4 | 102.0 | 6.0 | 104.0 | . | . | . | .
CCn1nc(C)c(CNC(=O)c2cc(COc3ccc(F)cc3Cl)on2)c1C | 25* | i | 2.0 | 104.0 | 1.0 | 100.0 | 24.0%* | i | -1.06 | -15.5
CC(=O)c1cccc(S(=O)(=O)Nc2ccc3nc(C)sc3c2)c1 | 100* | i | 3.4 | 104.0 | 1.0 | 102.0 | i | i | -0.956 | -10.0
N#Cc1c(C(F)(F)F)cc(=O)n2c1[nH]c1ccccc12 | 100* | i | 3.0 | 102.0 | 3.0 | 103.0 | 35.0%* | 21.5%* | -1.04 | -20.5
O=C(CCCc1ccccc1)Nc1ccnn1C1CCN(Cc2ccccc2)CC1 | i | i | -0.5 | 106.0 | 7.0 | 112.0 | . | . | . | .
Cc1ccc(-n2c(SCC(N)=O)nc3c(c2=O)C2(CCCC2)Cc2ccccc2-3)cc1 | 25* | i | 36.4 | 107.0 | 2.0 | 97.0 | 39.0%* | i | -1.32 | -4.5
CC(Oc1ccc(Cl)cc1)c1ccc(C#N)c(=O)[nH]1 (stereo unspecified) | i | i | -3.7 | 89.0 | -9.0 | 89.0 | . | . | . | .
CCOC(OCC)P(=O)(c1ccccc1)c1ccccc1 | i | i | 2.9 | 97.0 | -2.0 | 98.0 | i | i | -1.2 | -1.5
CN1C(=O)c2ccc(C(=O)Nc3cccnc3)cc2C1=O | i | i | 1.6 | 105.0 | 1.0 | 106.0 | . | . | . | .
NC(=S)Cc1ccccc1Cl | i | i | 0.5 | 88.0 | -13.0 | 90.0 | . | . | . | .
CC1CCCCC1NC(=O)CCCn1c(=S)[nH]c2ccsc2c1=O (stereo unspecified) | i | i | 0.4 | 101.0 | 10.0 | 102.0 | . | . | . | .
COc1ccc2sc(-c3ccc(N(C)C)cc3)c(C#Cc3cncn3C)c2c1 | . | i | 11.8 | . | . | . | . | . | . | .
Cc1cc(C(C)(C)C)oc1C(=O)N(CC(=O)NC1CCCC1)c1c(C)cccc1C | 100* | i | 14.7 | 97.0 | 2.0 | 93.0 | 26.5%* | i | -1.14 | -19.5
C=CCNc1oc(COc2ccc(C)cc2)nc1C#N | i | i | -5.1 | 92.0 | -3.0 | 93.0 | . | . | . | .
COc1ccccc1CNC(=O)C(=O)Nc1ccc(C(=O)N2CCC(C)CC2)cc1 | i | i | 0.7 | 104.0 | 7.0 | 106.0 | . | . | . | .
O=C(O)C1=CC[C@@H](c2ccc(Cl)cc2)N(S(=O)(=O)c2ccc(Cl)cc2)[C@H]1c1ccc(F)cc1 | 100* | i | 14.5 | . | . | . | i | i | -0.966 | -28.0
COc1cccc(N2CCN(c3ncnc4c3cnn4-c3ccc(C)cc3C)CC2)c1 | 100* | i | 21.7 | 116.0 | 9.0 | 110.0 | 32.0%* | i | -1.09 | -6.0
CN1C(=O)C(C)(C)c2cc(S(=O)(=O)N3CCN(c4ccccc4)CC3)ccc21 | 100* | i | -0.6 | 102.0 | 1.0 | 101.0 | i | i | -1.09 | -4.0
O=C(Cc1ccccc1)Nc1nc(-c2ccc(F)c(F)c2)cs1 | i | i | -0.3 | 101.0 | 4.0 | 104.0 | . | . | . | .
c1ccc(CCNc2ncnc3ccccc23)cc1 | 25* | i | 0.5 | 101.0 | 1.0 | 101.0 | i | i | -1.03 | -25.5
Cc1cccc(C)c1OCc1cc(C(=O)N2CCN(c3ccc(F)cc3)CC2)no1 | 25* | i | 1.6 | 100.0 | -1.0 | 99.0 | 24.0%* | i | -1.12 | -1.5
SMILES | ANO1 block | ANO1 activ | NTR1 ag | MEKK3 PB1 HTS | MEKK2 mut-MEK5 | MEKK2wt PB1 HTS | TMEM16A reconf | HEK293 Ca mobil | Parental YFP cnt | ClC-1 rat inh
CCOC(=O)c1ccc2c(c1)nc(C1CCN(S(=O)(=O)c3cccs3)CC1)n2CC | 25* | i | 2.0 | 104.0 | 3.0 | 105.0 | i | i | -1.04 | -5.5
CC1=CC(C)(C)N(S(=O)(=O)c2ccc(C)cc2)c2ccc(C)cc21 | 25* | i | 1.4 | 95.0 | -1.0 | 96.0 | i | i | -1.24 | -11.5
Cc1cc(Cl)c(S(=O)(=O)N2CCN(c3ccccn3)CC2)cc1OCC(=O)NC1CCCCC1 | 100* | i | 15.5 | 95.0 | -2.0 | 93.0 | i | i | -1.12 | -5.0
CCCCSc1ccc2nc(-c3ccc(C#N)cc3)cn2c1 | 100* | i | 7.0 | 98.0 | 4.0 | 97.0 | 16.0%* | i | -1.16 | -8.0
Cc1c(N2C(=O)CS/C2=N\N=C\c2ccc(Br)cc2)c(=O)n(-c2ccccc2)n1C | i | i | -0.5 | 103.0 | 5.0 | 107.0 | . | . | . | .
O=C(Nc1ccc(C(=O)N2CCOCC2)cc1)C1CCCC1 | . | i | . | . | . | . | . | . | . | .
c1ccc(-c2nnc3ccc(N4CCCC4)nn23)cc1 | i | i | 2.5 | 104.0 | 11.0 | 104.0 | . | . | . | .
Cc1ccc(S(=O)(=O)N(C)c2ccc(OCC(=O)Nc3nc4ccccc4s3)cc2)cc1 | i | i | 1.1 | 97.0 | -1.0 | 100.0 | i | i | -0.851 | -16.0

Bioassay records: PubChem, several laboratories
